The panel holds about 83,000 compounds, 20% with a hit somewhere; the sample as a whole holds those more often.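 Activity criterion: percent growth below 10, measured after cells in 96-well plates were exposed to a single compound concentration for 48 hours.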
How the values were obtained:
Assay in all cases: NCI-60 one-dose screen, 48 h (100 = growth as untreated, 0 = no growth, -100 = all killed)
Conditions in all cases: 10 µM unless noted
NCI-H226 lung = tested on: NCI-H226 lung
HOP-62 NSCLC = tested on: HOP-62 NSCLC
NCI-H460 lung = tested on: NCI-H460 lung
HOP-92 NSCLC = tested on: HOP-92 NSCLC
NCI-H522 lung = tested on: NCI-H522 lung
A549/ATCC NSCLC = tested on: A549/ATCC NSCLC
786-0 renal = tested on: 786-0 renal
COLO 205 colon = tested on: COLO 205 colon
DU-145 prostate = tested on: DU-145 prostate
K-562 leukemia = tested on: K-562 leukemia
MALME-3M melanoma = tested on: MALME-3M melanoma
MDA-MB-231 breast = tested on: MDA-MB-231 breast
RXF 393 renal = tested on: RXF 393 renal
SF-268 CNS = tested on: SF-268 CNS
SF-295 CNS = tested on: SF-295 CNS
SF-539 CNS = tested on: SF-539 CNS
UACC-257 melanoma = tested on: UACC-257 melanoma
M14 melanoma = tested on: M14 melanoma
NCI-H322M lung = tested on: NCI-H322M lung

Measured: growth

COc1ccc(C2CC(c3ccc(OC)cc3OC)=NN2c2ccc(S(N)(=O)=O)cc2)cc1 (stereo not drawn)
inactive: NCI-H226 lung 101% | HOP-62 NSCLC 119% | NCI-H460 lung 87.3% | HOP-92 NSCLC 77.7% | NCI-H522 lung 63.7% | A549/ATCC NSCLC 59% | 786-0 renal 99.3% | COLO 205 colon 112% | DU-145 prostate 115% | K-562 leukemia 58.3% | MALME-3M melanoma 123% | MDA-MB-231 breast 110% | RXF 393 renal 82.4% | SF-268 CNS 161% | SF-295 CNS 88.5% | SF-539 CNS 103% | UACC-257 melanoma 77.3% | M14 melanoma 96.2%

CC1(C)C(=O)/C(=C\c2ccc(C(F)(F)F)cc2)C[C@]2(C)[C@H]3CC[C@@H]4[C@H]5[C@H](C(=O)/C=C/c6ccc(C(F)(F)F)cc6)CC[C@]5(CO)CC[C@@]4(C)[C@]3(C)CC[C@@H]12
inactive: NCI-H226 lung 91.4% | NCI-H322M lung 101% | HOP-62 NSCLC 101% | NCI-H460 lung 99.4% | HOP-92 NSCLC 93.7% | NCI-H522 lung 97.9% | A549/ATCC NSCLC 90.6% | 786-0 renal 107% | COLO 205 colon 115% | DU-145 prostate 109% | K-562 leukemia 86.9% | MALME-3M melanoma 96.2% | MDA-MB-231 breast 98.4% | RXF 393 renal 103% | SF-268 CNS 89.7% | SF-539 CNS 93.7% | UACC-257 melanoma 101% | M14 melanoma 93.1%

CCOC(=O)c1c(/N=C2\SC(=O)/C(=C\C(=O)OC)N2NC)sc2c1CCN(C(=O)OCC)C2
inactive: NCI-H226 lung 99% | NCI-H322M lung 97.8% | HOP-62 NSCLC 99.2% | NCI-H460 lung 101% | HOP-92 NSCLC 90.6% | NCI-H522 lung 94.7% | A549/ATCC NSCLC 98.8% | COLO 205 colon 109% | DU-145 prostate 101% | K-562 leukemia 99.9% | MALME-3M melanoma 101% | MDA-MB-231 breast 100% | RXF 393 renal 106% | SF-268 CNS 96.2% | SF-295 CNS 98.7% | SF-539 CNS 96.9% | UACC-257 melanoma 101% | M14 melanoma 91.7%

O=C1CS/C(=N\Nc2cc(=O)[nH]c3ccccc23)N1c1ccccc1
inactive: NCI-H226 lung 95.6% | NCI-H322M lung 99.3% | HOP-62 NSCLC 86.6% | NCI-H460 lung 100% | NCI-H522 lung 76.2% | A549/ATCC NSCLC 97.2% | COLO 205 colon 105% | DU-145 prostate 111% | K-562 leukemia 86.8% | MALME-3M melanoma 96.9% | MDA-MB-231 breast 78.3% | RXF 393 renal 95.6% | SF-268 CNS 86.1% | SF-295 CNS 96.8% | SF-539 CNS 93% | UACC-257 melanoma 99.9% | M14 melanoma 104%

Cn1cnc2c(N3CCN(C(=O)OCc4ccc5c(Cl)cc(Cl)c(O)c5n4)CC3)nc(Cl)nc21
inactive: NCI-H226 lung 72.9% | NCI-H322M lung 70.2% | HOP-62 NSCLC 53.7% | NCI-H460 lung 27.6% | HOP-92 NSCLC 70.7% | NCI-H522 lung 80.3% | A549/ATCC NSCLC 51.2% | 786-0 renal 92.1% | COLO 205 colon 109% | DU-145 prostate 61.1% | K-562 leukemia 44.9% | MALME-3M melanoma 85.2% | MDA-MB-231 breast 83% | RXF 393 renal 74.4% | SF-268 CNS 59.5% | SF-295 CNS 38.7% | SF-539 CNS 82.7% | UACC-257 melanoma 89.6% | M14 melanoma 66.1%

Cn1ncc2c(Sc3ccc(Cl)cc3)ncnc21
inactive: NCI-H226 lung 108% | HOP-62 NSCLC 111% | NCI-H460 lung 92.9% | NCI-H522 lung 21.4% | A549/ATCC NSCLC 93.1% | 786-0 renal 98.8% | COLO 205 colon 90.8% | DU-145 prostate 83% | K-562 leukemia 78.1% | MALME-3M melanoma 69.9% | MDA-MB-231 breast 98.6% | RXF 393 renal 117% | SF-268 CNS 57.8% | SF-295 CNS 96.8% | SF-539 CNS 92.2% | UACC-257 melanoma 103% | M14 melanoma 103%

CCN(CC)CCCNc1nccc2ccc(Cl)cc12
inactive: NCI-H226 lung 97.9% | NCI-H322M lung 104% | HOP-62 NSCLC 96.5% | NCI-H460 lung 103% | HOP-92 NSCLC 68.1% | NCI-H522 lung 102% | A549/ATCC NSCLC 94.9% | 786-0 renal 104% | COLO 205 colon 108% | DU-145 prostate 113% | K-562 leukemia 107% | MALME-3M melanoma 111% | MDA-MB-231 breast 87% | RXF 393 renal 97.6% | SF-268 CNS 111% | SF-295 CNS 100% | SF-539 CNS 104% | UACC-257 melanoma 91% | M14 melanoma 95%

CN(C)c1nc2c(N)ncnc2n1C1OC(CO)C(O)C1O (stereo not drawn)
inactive: NCI-H226 lung 104% | NCI-H322M lung 122% | HOP-62 NSCLC 103% | HOP-92 NSCLC 98.1% | NCI-H522 lung 108% | A549/ATCC NSCLC 106% | 786-0 renal 99.2% | COLO 205 colon 108% | DU-145 prostate 118% | MALME-3M melanoma 88% | MDA-MB-231 breast 116% | RXF 393 renal 113% | SF-268 CNS 105% | SF-295 CNS 111% | SF-539 CNS 101% | UACC-257 melanoma 105% | M14 melanoma 102%

From PubChem BioAssay (NCI)
